{"source": "PubChem BioAssay (NCI)", "note": "Compounds without any hit were thinned out: in the full panel of roughly 83,000, 20% have a hit.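 Compound tested at a single concentration for 48 hours in 96-well plates; a percent growth value below 10 was scored as active.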 Unmarked numbers belong to inactive results. Activity calls are given as the source filed them."}
{"tested_on": "MOLT-4 leukemia", "test": "NCI-60 one-dose screen, 48 h (100 = growth as untreated, 0 = no growth, -100 = all killed)", "conditions": "10 µM"}
{"smiles": "Fc1ccc(C2=NN(c3ccccc3)C(c3sc(N(CCCl)CCCl)nc3Cl)C2)cc1", "note": "(stereo unspecified)", "growth": "65.4%"}
{"smiles": "CC[C@H](C)[C@H](NC(=O)Nc1ccccc1)C(=O)N(C)[C@H](C[C@@H](OC(C)=O)c1nc(C(=O)N[C@@H](Cc2ccccc2)C[C@H](C)C(=O)OC)cs1)C(C)C", "growth": "15.7%"}
{"smiles": "c1ccc(CCN2CCCCC2Cc2ccccc2)cc1", "note": "(stereo unspecified)", "growth": "92.7%"}
{"smiles": "CC(=O)O[C@H]1CCC2(C)C(=CCC3C2CCC2(C)/C(=N/OC(=O)c4ccc(N(CCCl)CCCl)cc4)CCC32)C1", "note": "(stereo partly specified)", "growth": "3.85% (active)"}
{"smiles": "O=[As]c1ccc(C(=O)c2ccc(Oc3ccccc3)cc2)cc1", "note": "(stereo unspecified)", "growth": "-25.2% (active)"}
{"smiles": "O=[N+]([O-])c1cc([N+](=O)[O-])c(Cl)c(Cl)c1Cl", "growth": "2.06% (active)"}
{"smiles": "Cc1cc(NC(=O)NCCOc2ccc(N3C(N)=NC(N)=NC3(C)C)cc2Cl)ccc1S(=O)(=O)F", "growth": "26.7%"}
{"smiles": "COc1ccc2c(c1)NC1=C(C(=O)OC1)C2c1cc(OC)c(OC)c(OC)c1", "note": "(stereo unspecified)", "growth": "5.82% (active)"}
{"smiles": "CC(C)(O)/C=C/C(=O)[C@](C)(O)[C@H]1[C@H](O)C[C@@]2(C)[C@@H]3CC=C4[C@@H](C=C(O)C(=O)C4(C)C)[C@]3(C)C(=O)C[C@]12C", "growth": "-15.1% (active)"}
{"smiles": "C[C@]12CCc3sc(-c4ccc(Cl)cc4)nc3C1=CC[C@@H]1[C@@H]2CC[C@]2(C)C(=O)CC[C@@H]12", "growth": "8.47% (active)"}
{"smiles": "C=CCC1(CC)C(=O)NC(=S)NC1=O", "growth": "93.2%"}
{"smiles": "NC(Cc1ccc2c(c1)OCO2)c1ccc2c(c1)OCO2", "note": "(stereo unspecified)", "growth": "107%"}
{"smiles": "O=C(CF)N(O)c1ccc(/C=C/c2ccccc2)cc1", "growth": "34.9%"}
{"smiles": "COc1ccc(/C=C(/C(=O)N2CCCC2)c2cc(OC)c(OC)c(OC)c2)cc1N", "growth": "34.4%"}
{"smiles": "Nc1nc(N)c(-c2ccc(Cl)c(Cl)c2)c(/C=C/c2ccc(S(=O)(=O)F)cc2)n1", "growth": "76.8%"}
{"smiles": "Nc1c(Br)cc([N+](=O)[O-])cc1[N+](=O)[O-]", "growth": "97.2%"}
{"smiles": "Oc1ccc(O)c2c1C1(Cl)C(Cl)=C(Cl)C2(Cl)C1(Cl)Cl", "growth": "54.3%"}
{"smiles": "CN(C)P1(N(C)C)=NP(N(C)C)(N(C)C)=NP(N(C)C)(N(C)C)=N1", "growth": "102%"}
{"smiles": "CCCCNCCc1ccccn1", "growth": "97.5%"}
{"smiles": "NC(=O)SCC(=O)Nc1ccc([As](=O)(O)O)cc1", "growth": "86.1%"}
{"smiles": "C[C@]12CC[C@H]3[C@@H](C[C@@H]4N=C(c5ccc(O)cc5)S[C@@]45C[C@H](O)CC[C@]35C)[C@@H]1CC[C@@H]2O", "growth": "-23.2% (active)"}
{"smiles": "CC1(C)N=C(N)N=C(N)N1c1ccc(CCCCc2ccc(S(=O)(=O)F)cc2)cc1", "growth": "25.3%"}
{"smiles": "Nc1c(Br)cc2c3c(cccc13)-c1ccccc1-2", "growth": "53.8%"}
{"smiles": "COc1cc2c(cc1OC)CN(C)C(C)C2", "note": "(stereo unspecified)", "growth": "113%"}
{"smiles": "CC(C)C1c2ccc(O)cc2Oc2nc(N)c(C#N)c(N)c21", "note": "(stereo unspecified)", "growth": "98.1%"}
{"smiles": "c1ccc2nc(OCCN3CC3)ccc2c1", "growth": "34%"}
{"smiles": "CC1(C)N=C(N)N=C(N)N1c1ccc(CNC(=O)Nc2ccc(S(=O)(=O)F)c(Cl)c2)c(Cl)c1", "growth": "22.1%"}
{"smiles": "c1ccc(-c2ccc3ccccc3[o+]2)cc1", "growth": "79%"}
{"smiles": "CSc1ccccc1NP1(=O)OCC(C)([N+](=O)[O-])CO1", "note": "(stereo unspecified)", "growth": "94.4%"}
{"smiles": "CC1COC(=O)C1", "note": "(stereo unspecified)", "growth": "102%"}
{"smiles": "C[CH2][Pb]([CH2]C)([CH2]C)[O]C(=O)COc1ccccc1", "growth": "-27.2% (active)"}
{"smiles": "COc1ccc(/C=C\\c2cc(OC)c(OC)c(OC)c2)cc1N/C=C\\C(=O)c1c[nH]c2ccccc12", "growth": "14.4%"}
{"smiles": "CCCC(C)(C)c1ccc2c(c1)OC(C)(C)[C@@H]1CC=C(C)C[C@@H]21", "growth": "95.6%"}
{"smiles": "OC1(c2ccc(Cl)cc2Cl)c2ccccc2C2=NCCN21", "note": "(stereo unspecified)", "growth": "78.9%"}
{"smiles": "CC1(CF)NC(=O)NC1=O", "note": "(stereo unspecified)", "growth": "98.4%"}
{"smiles": "O=C(Nc1ccc(S(=O)(=O)F)cc1)Oc1ccccc1", "growth": "109%"}
